From PubChem BioAssay AID1159580 (chemical genetic matrix, 2015)
Screen size: about 5,500 compounds; about 2,000 (36%) were called active. About 18% were inconclusive and are not listed. No stated cut-off is given here; in the data, active means normalized growth mostly below about 0.91 (no sharp cut-off); inconclusive means no clear call, values can overlap the other calls; inactive means mostly above about 0.92. The list shows a part of the results.

Assay: chemical genetic growth profiling, strain panel (AID 1159580);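 further: tested at 20 µM; growth read once vehicle control cultures reached saturation at 30 °C; 1 = growth at the plate median or of vehicle wells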
Details: growth OD
[1] = S. cerevisiae deletion strains, locus YDL101C, strain DUN1, stronger effect = lower value
[2] = S. cerevisiae deletion strains, locus YHR030C, strain SLT2, stronger effect = lower value

Measured: normalized growth

Cc1c(-c2ccnn2C(=O)c2ccco2)cnn1-c1ccccc1
active: [2] 0.739 | S. cerevisiae deletion strains, locus YLR113W, strain HOG1, stronger effect = lower value 0.799 | S. cerevisiae deletion strains, locus YPL256C, strain CLN2, stronger effect = lower value 0.825
inactive: S. cerevisiae deletion strains, locus YAR019C, strain CDC15, stronger effect = lower value 0.954 | S. cerevisiae deletion strains, locus YBL105C, strain PKC1, stronger effect = lower value 0.957 | S. cerevisiae deletion strains, locus YBR135W, strain CKS1, stronger effect = lower value 0.958 | S. cerevisiae deletion strains, locus YBR136W, strain MEC1, stronger effect = lower value 0.954 | S. cerevisiae deletion strains, locus YBR160W, strain CDC28, stronger effect = lower value 0.957 | S. cerevisiae deletion strains, locus YDL017W, strain CDC7, stronger effect = lower value 0.964 | S. cerevisiae deletion strains, locus YDL028C, strain MPS1, stronger effect = lower value 0.93 | [1] 0.978 | S. cerevisiae deletion strains, locus YDL108W, strain KIN28, stronger effect = lower value 0.954 | S. cerevisiae deletion strains, locus YDL132W, strain cdc53, stronger effect = lower value 0.953 | S. cerevisiae deletion strains, locus YDL214C, strain PRR2, stronger effect = lower value 0.904 | S. cerevisiae deletion strains, locus YDR052C, strain DBF4, stronger effect = lower value 0.982 | S. cerevisiae deletion strains, locus YDR054C, strain cdc34, stronger effect = lower value 0.952 | S. cerevisiae deletion strains, locus YDR226W, strain ADK1, stronger effect = lower value 0.953 | S. cerevisiae deletion strains, locus YDR477W, strain SNF1, stronger effect = lower value 0.861 | S. cerevisiae deletion strains, locus YER123W, strain YCK3, stronger effect = lower value 0.925 | S. cerevisiae deletion strains, locus YER133W, strain GLC7, stronger effect = lower value 0.915 | S. cerevisiae deletion strains, locus YFL009W, strain cdc4, stronger effect = lower value 0.936 | S. cerevisiae deletion strains, locus YFL029C, strain CAK1, stronger effect = lower value 0.954 | S. cerevisiae deletion strains, locus YFR003C, strain YPI1, stronger effect = lower value 0.959 | S. cerevisiae deletion strains, locus YFR019W, strain FAB1, stronger effect = lower value 0.945 | S. cerevisiae deletion strains, locus YFR028C, strain CDC14, stronger effect = lower value 0.94 | S. cerevisiae deletion strains, locus YGR040W, strain KSS1, stronger effect = lower value 0.872 | S. cerevisiae deletion strains, locus YGR052W, strain FMP48, stronger effect = lower value 0.966 | S. cerevisiae deletion strains, locus YGR092W, strain DBF2, stronger effect = lower value 0.917 | S. cerevisiae deletion strains, locus YHR079C, strain IRE1, stronger effect = lower value 0.909 | S. cerevisiae deletion strains, locus YHR082C, strain KSP1, stronger effect = lower value 0.953 | S. cerevisiae deletion strains, locus YHR205W, strain SCH9, stronger effect = lower value 0.909 | S. cerevisiae deletion strains, locus YIL147C, strain SLN1, stronger effect = lower value 0.958 | S. cerevisiae deletion strains, locus YJL095W, strain BCK1, stronger effect = lower value 0.842 | S. cerevisiae deletion strains, locus YJL128C, strain PBS2, stronger effect = lower value 0.908 | S. cerevisiae deletion strains, locus YJL157C, strain FAR1, stronger effect = lower value 0.916 | S. cerevisiae deletion strains, locus YJR016C, strain ILV3, stronger effect = lower value 0.962 | S. cerevisiae deletion strains, locus YJR066W, strain TOR1 (second series), stronger effect = lower value 0.828 | S. cerevisiae deletion strains, locus YJR066W, strain TOR1, stronger effect = lower value 0.89 | S. cerevisiae deletion strains, locus YKL048C, strain ELM1, stronger effect = lower value 0.972 | S. cerevisiae deletion strains, locus YKL067W, strain YNK1, stronger effect = lower value 0.908 | S. cerevisiae deletion strains, locus YKL101W, strain HSL1, stronger effect = lower value 0.894 | S. cerevisiae deletion strains, locus YKL193C, strain SDS22, stronger effect = lower value 0.959 | S. cerevisiae deletion strains, locus YKL203C, strain TOR2, stronger effect = lower value 0.965 | S. cerevisiae deletion strains, locus YLR133W, strain CKI1, stronger effect = lower value 0.917 | S. cerevisiae deletion strains, locus YLR403W, strain SFP1, stronger effect = lower value 0.873 | S. cerevisiae deletion strains, locus YML070W, strain DAK1, stronger effect = lower value 0.895 | S. cerevisiae deletion strains, locus YMR001C, strain CDC5, stronger effect = lower value 0.953 | S. cerevisiae deletion strains, locus YMR205C, strain PFK2 (second series), stronger effect = lower value 0.939 | S. cerevisiae deletion strains, locus YMR277W, strain FCP1, stronger effect = lower value 0.938 | S. cerevisiae deletion strains, locus YNL006W, strain LST8, stronger effect = lower value 0.953 | S. cerevisiae deletion strains, locus YNL020C, strain ARK1, stronger effect = lower value 0.931 | S. cerevisiae deletion strains, locus YNL161W, strain CBK1, stronger effect = lower value 0.974 | S. cerevisiae deletion strains, locus YNL183C, strain NPR1, stronger effect = lower value 0.953 | S. cerevisiae deletion strains, locus YNL207W, strain RIO2, stronger effect = lower value 0.958 | S. cerevisiae deletion strains, locus YNL222W, strain SSU72, stronger effect = lower value 0.943 | S. cerevisiae deletion strains, locus YNL307C, strain MCK1 (second series), stronger effect = lower value 0.894 | S. cerevisiae deletion strains, locus YOL078W, strain AVO1, stronger effect = lower value 0.958 | S. cerevisiae deletion strains, locus YOL136C, strain PFK27, stronger effect = lower value 0.898 | S. cerevisiae deletion strains, locus YOR061W, strain CKA2, stronger effect = lower value 0.909 | S. cerevisiae deletion strains, locus YOR119C, strain RIO1, stronger effect = lower value 0.919 | S. cerevisiae deletion strains, locus YOR231W, strain MKK1, stronger effect = lower value 0.885 | S. cerevisiae deletion strains, locus YOR329C, strain SCD5, stronger effect = lower value 0.974 | S. cerevisiae deletion strains, locus YPL031C, strain PHO85, stronger effect = lower value 0.858 | S. cerevisiae deletion strains, locus YPL153C, strain RAD53, stronger effect = lower value 0.873 | S. cerevisiae deletion strains, locus YPL204W, strain HRR25, stronger effect = lower value 0.851 | S. cerevisiae deletion strains, locus YPL209C, strain IPL1, stronger effect = lower value 0.969 | S. cerevisiae deletion strains, locus YPR025C, strain CCL1, stronger effect = lower value 0.957 | S. cerevisiae deletion strains, locus YPR106W, strain ISR1, stronger effect = lower value 0.957 | S. cerevisiae deletion strains, locus YPR111W, strain DBF20, stronger effect = lower value 0.917 | S. cerevisiae deletion strains, strain NNK1, stronger effect = lower value 0.964 | S. cerevisiae deletion strains, strain TSCII, stronger effect = lower value 0.94

CC(=O)c1cnn(-c2ccccc2)c1C
inactive: S. cerevisiae deletion strains, locus YAL013W, strain DEP1, stronger effect = lower value 0.979 | S. cerevisiae deletion strains, locus YBR229C, strain ROT2, stronger effect = lower value 0.984 | S. cerevisiae deletion strains, locus YCL061C, strain MRC1, stronger effect = lower value 0.992 | [1] 0.985 | S. cerevisiae deletion strains, locus YDL134C, strain PPH21, stronger effect = lower value 1.01 | S. cerevisiae deletion strains, locus YDR150W, strain NUM1, stronger effect = lower value 0.925 | S. cerevisiae deletion strains, locus YEL061C, strain CIN8, stronger effect = lower value 1 | S. cerevisiae deletion strains, locus YGR078C, strain PAC10, stronger effect = lower value 0.995 | [2] 0.945 | S. cerevisiae deletion strains, locus YHR087W, strain rtc3, stronger effect = lower value 0.99 | S. cerevisiae deletion strains, locus YJR043C, strain POL32, stronger effect = lower value 0.994 | S. cerevisiae deletion strains, locus YJR075W, strain HOC1, stronger effect = lower value 1 | S. cerevisiae deletion strains, locus YLR039C, strain RIC1, stronger effect = lower value 1 | S. cerevisiae deletion strains, locus YLR058C, strain SHM2 (second series), stronger effect = lower value 0.998 | S. cerevisiae deletion strains, locus YLR085C, strain ARP6, stronger effect = lower value 0.963 | S. cerevisiae deletion strains, locus YLR262C, strain YPT6, stronger effect = lower value 1.01 | S. cerevisiae deletion strains, locus YML094W, strain GIM5, stronger effect = lower value 0.948 | S. cerevisiae deletion strains, locus YMR219W, strain ESC1, stronger effect = lower value 0.997 | S. cerevisiae deletion strains, locus YMR263W, strain SAP30, stronger effect = lower value 0.922 | S. cerevisiae deletion strains, locus YMR307W, strain GAS1, stronger effect = lower value 0.957 | S. cerevisiae deletion strains, locus YNL153C, strain GIM3, stronger effect = lower value 0.981 | S. cerevisiae deletion strains, locus YNL298W, strain CLA4 (second series), stronger effect = lower value 1 | S. cerevisiae deletion strains, locus YNL322C, strain KRE1, stronger effect = lower value 0.997 | S. cerevisiae deletion strains, locus YNR030W, strain Alg12, stronger effect = lower value 1 | S. cerevisiae deletion strains, locus YOL006C, strain TOP1, stronger effect = lower value 0.983 | S. cerevisiae deletion strains, locus YPL055C, strain LGE1, stronger effect = lower value 0.848 | S. cerevisiae deletion strains, locus YPL241C, strain CIN2, stronger effect = lower value 0.984 | S. cerevisiae deletion strains, locus YPR135W, strain CTF4, stronger effect = lower value 0.944 | S. cerevisiae strains, strain wild type, stronger effect = lower value 0.997
